These results are taken from PubChem BioAssay (Tox21).

Results filed as inconclusive are left out. Entries that show only a call come without a potency. Activity calls are given as the source filed them. Calls come from the whole dose curve.

The first assay in a line: p53 small molecule agonists, cell-based qHTS assay with human liver microsomes (AID 1963577).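 Note: p53 response element beta-lactamase reporter cells with liver microsomes plus NADPH.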 The following applies: HCT-116 p53RE-bla with human liver microsomes, ratio, 16 h; series mostly up to 66 µM. A digest of the protocol: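 HLM-supplemented p53RE-bla reporter assay: 16 h compound exposure at 37 C, microsomes and NADPH each 0.5 mg/mL final, read by fluorescence intensity.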
Consider `C=CC(=O)O`, for which the Potency result is “inactive”. Turning to `C[C@H](CCC(=O)O)[C@H]1CC[C@H]2[C@@H]3[C@H](O)C[C@@H]4C[C@H](O)CC[C@]4(C)[C@H]3C[C@H](O)[C@]12C`, the Potency entry was “inactive”. Still for that read-out and setting: the same measure for `Cc1ccco1`: “inactive”; for `CCCCOC(=O)C(C)Oc1ccc(Oc2ccc(C(F)(F)F)cn2)cc1` (stereo not given): “inactive”.

Another assay can be described thus: p53 small molecule agonists, cell-based qHTS assay with rat liver microsomes (AID 1963578). Conditions: HCT-116 p53RE-bla, beta-lactamase ratio, 16 h; series mostly up to 66 µM. A digest of the protocol:
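Quantitative HTS of the Tox21 10K library: p53RE-bla cells, rat liver microsomes plus NADPH at 0.5 mg/mL final each, 16 h at 37 C, beta-lactamase fluorescence detection.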
On to `CC(=O)c1ccc(Cl)c(Cl)c1Cl`, for which the Potency result was “inactive”. Still for that read-out and setting: the same measure for `O=C(O)CCC(=O)c1ccc(-c2ccccc2)cc1`: “inactive”; for `O=C(Nc1ccc2c(O)c(N=Nc3ccc(N=Nc4ccc(S(=O)(=O)O)cc4)cc3)c(S(=O)(=O)O)cc2c1)c1ccccc1`: “inactive”. On the same count and under the same terms, in the case of `CC(C)(C)C(=O)/C=C/c1ccc(Cl)cc1` it was “inactive”; in that of `C[C@@H](CN1CC(=O)NC(=O)C1)N1CC(=O)NC(=O)C1`, “inactive”.

In the case of `Cc1ccsc1C(=CCCN1CCC[C@@H](C(=O)O)C1)c1sccc1C`, the Potency entry is “inactive”. Still for that read-out and setting: the same measure for `CCCCCCCCCCC(=O)O`: “inactive”; for `CCOc1nc2cccc(C(=O)O)c2n1Cc1ccc(-c2ccccc2-c2nn[nH]n2)cc1`: “inactive”; for `CCCc1nc2c(C)cc(-c3nc4ccccc4n3C)cc2n1Cc1ccc(-c2ccccc2C(=O)O)cc1`: “inactive”. For the molecule `CCOCCOCCOC(C)=O`, the Potency entry was “inactive”. Same read-out and setting: in the case of `CO[Si](C)(OC)c1ccccc1` it was “inactive”; in that of `Cc1ccc(N(CC2=NCCN2)c2cccc(O)c2)cc1`, “inactive”. Same read-out and setting: the same measure for `COC(=O)c1ccccc1Cl`: “inactive”; for `CCOC(=O)CCCCCCCCC(=O)OCC`: “inactive”; for `COc1cccc(O)c1`: “inactive”. `[O-][n+]1cccc(CO)c1`: the Potency entry was “inactive”.

On to `CC1OCCC1=O` (stereo not given), for which the Potency result is “inactive”. Still for that read-out and setting: in the case of `CC(C)=CCC/C(C)=C/CC/C(C)=C/CO` it was “inactive”; in that of `O=[N+]([O-])c1cc(Cl)c(Cl)c(Cl)c1Cl`, “inactive”. For the molecule `COCCOCC(OC)OC`, the Potency entry is “inactive”. Same read-out and setting: the same measure for `ClC(Cl)(Br)Br`: “inactive”. On to `CCC(=O)c1cccc(Cl)c1`, for which the Potency entry was “inactive”.

Take `CC(C)(C)NC[C@H](O)COc1cccc2c1CCCC2=O`: the Potency result was “inactive”.

Regarding `CN(C)CCOC1=Cc2ccccc2Sc2ccc(Cl)cc21`, the Potency result was “inactive”. In the case of `COc1cc2nc(Cl)nc(N)c2cc1OC`, the Potency result was “inactive”. `O=C1CCCc2c(O)cccc21`: the Potency result is “inactive”. In the case of `Cc1c(C)c2c(c(C)c1O)CC[C@@](C)(CCC[C@H](C)CCC[C@H](C)CCCC(C)C)O2`, the Potency entry was “inactive”. On the same count and under the same terms, in the case of `C[C@H](CCC(=O)O)[C@H]1CC[C@H]2[C@@H]3[C@H](O)C[C@@H]4C[C@H](O)CC[C@]4(C)[C@H]3C[C@H](O)[C@]12C` it was “inactive”; in that of `Cc1ccco1`, “inactive”; in that of `CN(C)c1ccc(C(c2ccccc2)c2ccc(N(C)C)cc2)cc1`, “inactive”. Same read-out and setting: the same measure for `CCCCOC(=O)C(C)Oc1ccc(Oc2ccc(C(F)(F)F)cn2)cc1` (stereo not given): “inactive”.
